MCF10A rereplic – induces DNA re-replication in MCF 10a normal breast cells; MCF 10A DNA re-replication, Hoechst nuclear intensity, 48 h; Potency, µM (doses to about 46.1 µM), for inactives: at the highest dose activity, positive = re-replication, most hits filed as activators; 350,000 compounds, 2.9% hits; AID 624296; also: % of control where 0% means no effect; nearly all actives have a fitted effect of over 50% in size
SW480 rereplic – DNA re-replication induction in SW480 cells; SW480 DNA re-replication, Hoechst DNA content imaging, 48 h; Potency, µM (titrated, usually from 46.1 µM), inactives show at the top dose re-replication activation, most hits filed as activators; 340,000 compounds, 1.8% hits; AID 624297; also: % of control where 0% means no effect; nearly all actives have a fitted effect of over 55% in size
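Compounds, transferred as 23 nL by pin tool, were incubated with cells for 48 hr; DNA content per nucleus was then quantified by Hoechst staining and fluorescence plate imaging.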
VP16 counter – counter-screen for ROR gamma inhibitors: Gal4-VP16 reporter; Potency, µM (doses to about 53.6 µM), without a hit: at the top dose activity, negative = inhibition, most hits filed as inhibitors; Drosophila S2 Gal4-VP16 UAS-luciferase, luminescence, 20 h; 310,000 compounds, 3.5% hits;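 also: Gal4-VP16 expression switched on by copper sulfate through the metallothionein promoter; % is scaled to controls: 0 for no effect and ±100 for the full control effect; nearly all actives have a fitted effect of over 50% in size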
KB-V1 cytotox – KB-V1 MDR subline cytotoxicity; KB-V1 MDR cells viability, CellTiter-Glo, 72 h; Potency, µM (doses to about 46.1 µM), usual class: cytotoxic; 400,000 compounds, 3.4% hits; AID 1347076; also: % is scaled to controls: 0 for no effect and ±100 for the full control effect; nearly all actives have a fitted effect of over 60% in size
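Potencies derive from concentration-effect curves fitted to normalized luminescence (CellTiter-Glo) of KB-V1 cells treated for 72 h at 37 degrees C in phenol-red-free DMEM containing 10% FBS.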
RORg inh – ROR gamma (mouse) transcription inhibition | Drosophila S2 Gal4-RORgamma UAS-luciferase reporter, 20 h | P51450 | Potency, µM (top dose mostly 53.6 µM), inactives show at the top dose activity change, negative = inhibition, most hits filed as inhibitors | AID 2551 | 310,000 compounds, 5.4% hits; also: % is scaled to controls: 0 for no effect and ±100 for the full control effect; nearly all actives have a fitted effect of over 60% in size
Target sequence (P51450 whole entry, looked up, the tested form may be a part): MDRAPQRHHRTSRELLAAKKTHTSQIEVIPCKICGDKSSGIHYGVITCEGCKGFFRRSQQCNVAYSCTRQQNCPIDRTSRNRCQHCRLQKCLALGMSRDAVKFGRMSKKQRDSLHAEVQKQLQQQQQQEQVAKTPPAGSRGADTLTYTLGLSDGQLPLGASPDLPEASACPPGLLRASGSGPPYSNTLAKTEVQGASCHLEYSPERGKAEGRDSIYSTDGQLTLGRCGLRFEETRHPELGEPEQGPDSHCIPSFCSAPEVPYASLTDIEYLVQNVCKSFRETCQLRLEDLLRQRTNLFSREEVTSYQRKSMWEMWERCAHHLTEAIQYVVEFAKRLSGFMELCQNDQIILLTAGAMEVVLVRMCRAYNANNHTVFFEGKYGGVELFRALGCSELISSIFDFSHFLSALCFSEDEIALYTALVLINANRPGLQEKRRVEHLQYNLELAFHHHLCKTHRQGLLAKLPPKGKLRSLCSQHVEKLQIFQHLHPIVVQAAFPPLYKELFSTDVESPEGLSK
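Schneider cells (Drosophila), stable Gal4 DBD–ROR gamma + UAS-luc; 1 hr cmpd preincubation; Cu2+ induction 700 uM final; 20 hr ambient; luminescence.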
KB-3-1 cytotox – KB-3-1 parental cell cytotoxicity. KB-3-1 viability, CellTiter-Glo ATP luminescence, 72 h. 400,000 compounds, 1.4% hits. Potency, µM (doses to about 46.1 µM), usual class: cytotoxic; also: % is scaled to controls: 0 for no effect and ±100 for the full control effect; nearly all actives have a fitted effect of over 60% in size
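Cells are dispensed, compounds pinned in, plates held at 37 °C for 72 h, then CellTiter-Glo is added and luminescence read after 10 minutes. Cell line: parental KB-3-1 in phenol-red-free DMEM, 10% FBS.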
Starred values were filed as active, the others as inactive. Only some compounds are listed: those with a hit (about 10% of all), similar ones and a draw of the others. Calls follow the shape of the dose curve; as a rule, active = well fitted curve in the direction sought with a large enough effect; inconclusive = small, poorly fitted or top-dose-only effect, or another doubt; inactive = no such curve, though single readings can be large; an effect the other way counts as inactive or inconclusive. Potency is read from the fitted curve at half-maximal effect.

Screening Cc1ccccc1Nc1nc(Nc2ccccc2C)nc(SC2=NCCS2)n1 returned MCF10A rereplic -3%, SW480 rereplic -3%, VP16 counter 7.1µM*, KB-V1 cytotox 16µM*, RORg inh 6.3µM* and KB-3-1 cytotox inactive.
CC(C)c1ccc(C(N)=S)cc1 was read as MCF10A rereplic -4%, SW480 rereplic 0%, VP16 counter 18µM*, KB-V1 cytotox inactive, RORg inh 4µM* and KB-3-1 cytotox inactive.
Screening Cc1ccc2c(c1)-c1onc(C(=O)N(C)c3ccc(F)cc3)c1CO2 returned KB-V1 cytotox inactive and KB-3-1 cytotox inactive.
`Cc1ccc(C)c(S(=O)(=O)N2CCCC2CNC(=O)C(=O)NCc2ccco2)c1` (stereo unspecified) gave MCF10A rereplic 3%, SW480 rereplic 0%, KB-V1 cytotox inactive and KB-3-1 cytotox inactive.
Cc1c2c(nc3ccccc13)CCC(C(C)(C)C)C2 (stereo unspecified) was read as MCF10A rereplic inconclusive, SW480 rereplic -12%, VP16 counter inconclusive, KB-V1 cytotox inactive, RORg inh 4µM* and KB-3-1 cytotox inactive.
For CCC(Sc1nnnn1-c1ccccc1)C(=O)Nc1nc2ccccc2s1 (stereo unspecified) the results were MCF10A rereplic inconclusive, SW480 rereplic 0%, VP16 counter inconclusive, KB-V1 cytotox inactive, RORg inh -33% and KB-3-1 cytotox inactive.
For Cc1ccc(NC(=O)c2cc(S(=O)(=O)N3CCCc4ccccc43)ccc2F)cc1F the results were KB-V1 cytotox inactive and KB-3-1 cytotox 26µM*.
`CCCCC(=O)NC(=S)Nc1c(C)cc(Br)cc1C` gave MCF10A rereplic 11%, SW480 rereplic -702%, VP16 counter inconclusive, KB-V1 cytotox inactive, RORg inh 5.6µM* and KB-3-1 cytotox inactive.
`Cc1noc(Cn2c(=O)c3ccccc3n(CC(=O)Nc3ccccc3C(F)(F)F)c2=O)n1` gave KB-V1 cytotox inactive and KB-3-1 cytotox inactive.
Screening COc1ccc(NS(=O)(=O)c2cc(NC(=O)/C=C/c3cccs3)ccc2N2CCOCC2)cc1 returned MCF10A rereplic 6%, SW480 rereplic 15%, VP16 counter 1%, KB-V1 cytotox inconclusive, RORg inh 31% and KB-3-1 cytotox inactive.
`COc1ccccc1CNC(=O)CSc1ncc(S(=O)(=O)c2ccc(C)c(Cl)c2)c(=O)[nH]1` gave KB-V1 cytotox inactive and KB-3-1 cytotox inactive.
CCOC(=S)SCC(=O)Nc1nc(C)c(C)s1 was read as MCF10A rereplic 18µM*, SW480 rereplic 104%, VP16 counter inconclusive, KB-V1 cytotox inactive, RORg inh 13µM* and KB-3-1 cytotox inconclusive.
For COc1ccccc1OC(C)C(=O)Nc1c(C(=O)c2ccc(Cl)cc2)oc2ccccc12 (stereo unspecified) the results were KB-V1 cytotox inconclusive and KB-3-1 cytotox inactive.
`CCc1nc2ccc(C(=O)NCc3ccc4c(c3)OCO4)cn2c1N(C)C(=O)Cc1ccccc1` gave KB-V1 cytotox inactive and KB-3-1 cytotox inactive.
Screening COC(=O)c1cc(NC(=O)C(C)c2ccc(CC(C)C)cc2)ccc1O (stereo unspecified) returned MCF10A rereplic 15µM*, SW480 rereplic inconclusive, VP16 counter inconclusive, KB-V1 cytotox inactive, RORg inh inconclusive and KB-3-1 cytotox inactive.
For CCc1nonc1NC(=O)c1oc2cc(Br)ccc2c1C the results were MCF10A rereplic 4%, SW480 rereplic 26%, VP16 counter -8%, KB-V1 cytotox inactive, RORg inh -9% and KB-3-1 cytotox inactive.
OC[C@@H]1[C@@H](c2ccc(F)cc2)C(c2cccc(Cl)c2)=NN1c1ccccc1 was read as MCF10A rereplic 0.58µM*, SW480 rereplic 0.13µM*, VP16 counter inconclusive, KB-V1 cytotox inconclusive, RORg inh 30% and KB-3-1 cytotox inconclusive.

Screening results: PubChem BioAssay, National Center for Advancing Translational Sciences (NCATS)
